According to publication PMC11006913:
Numbering of substitutions follows the chain as printed.

Assays:
Test in all cases: PBM; 200 nM protein, PBS
Details in all cases: dsDNA, one strand shown
[1] = target: HOXA4 (Homo sapiens, UniProt Q00056 201-287, W262F)
[2] = target: T1, PAX4 (Homo sapiens, UniProt O43316 9-242, R200K)
T1 sequence: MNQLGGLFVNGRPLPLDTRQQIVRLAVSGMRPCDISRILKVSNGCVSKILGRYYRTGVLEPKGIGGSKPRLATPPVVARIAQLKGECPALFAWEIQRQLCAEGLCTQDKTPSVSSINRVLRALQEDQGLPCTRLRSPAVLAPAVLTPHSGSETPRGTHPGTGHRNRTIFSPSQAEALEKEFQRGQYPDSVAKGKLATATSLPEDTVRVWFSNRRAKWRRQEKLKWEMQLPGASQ

[3] = target: T2, VENTX (Homo sapiens, UniProt O95231 78-163, Y115F)
T2 sequence: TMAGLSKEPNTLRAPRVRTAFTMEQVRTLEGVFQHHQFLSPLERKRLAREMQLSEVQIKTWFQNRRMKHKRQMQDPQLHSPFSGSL

[4] = target: HOXA2 (Homo sapiens, UniProt O43364 129-215, R185T)
[5] = target: ALX3 (Homo sapiens, UniProt O95076 139-225, N203Q)
[6] = target: T3, PAX4 (Homo sapiens, UniProt O43316 9-242, F177V)
T3 sequence: T1 sequence with F169V, K192R

[7] = target: ALX3 (Homo sapiens, UniProt O95076 139-225)
[8] = target: T4, PAX4 (Homo sapiens, UniProt O43316 9-242, F177Y)
T4 sequence: T1 sequence with F169Y, K192R

[9] = target: VAX1 (Homo sapiens, UniProt Q5SQQ9 86-172, T142I)
[10] = target: T5, PAX4 (Homo sapiens, UniProt O43316 9-242, R227W)
T5 sequence: T1 sequence with K192R, R219W

[11] = target: ALX3 (Homo sapiens, UniProt O95076 139-225, N203S)
[12] = target: T6, VENTX (Homo sapiens, UniProt O95231 78-163, R121Q)
T6 sequence: T2 sequence with F38Y, R44Q

[13] = target: VAX1 (Homo sapiens, UniProt Q5SQQ9 86-172)
[14] = target: VAX1 (Homo sapiens, UniProt Q5SQQ9 86-172, K157R)
[15] = target: HOXA2 (Homo sapiens, UniProt O43364 129-215, R185K)
[16] = target: HOXA2 (Homo sapiens, UniProt O43364 129-215, Y150S)
[17] = target: HOXA2 (Homo sapiens, UniProt O43364 129-215)
[18] = target: HOXA7 (Homo sapiens, UniProt P31268 116-202)
[19] = target: HOXA7 (Homo sapiens, UniProt P31268 116-202, W177C)
[20] = target: HOXB6 (Homo sapiens, UniProt P17509 132-218, K202E)
Sequence of HOXB6 (P17509 132-218 K202E): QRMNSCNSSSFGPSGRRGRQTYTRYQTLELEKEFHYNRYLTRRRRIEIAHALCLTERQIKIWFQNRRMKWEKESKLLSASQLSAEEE

Sequence of HOXA2 (Homo sapiens, UniProt O43364 129-215, R185T) (O43364 129-215 R185T): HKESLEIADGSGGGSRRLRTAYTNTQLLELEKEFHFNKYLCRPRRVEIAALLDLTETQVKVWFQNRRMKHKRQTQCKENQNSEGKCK
Sequence of HOXA2 (Homo sapiens, UniProt O43364 129-215, Y150S) (O43364 129-215 Y150S): as the sequence (O43364 129-215 R185T) above, with Y22S, T57R counted along it
Sequence of ALX3 (Homo sapiens, UniProt O95076 139-225, N203S) (O95076 139-225 N203S): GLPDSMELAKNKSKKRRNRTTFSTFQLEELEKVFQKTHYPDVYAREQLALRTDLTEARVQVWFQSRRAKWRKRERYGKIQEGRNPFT
Sequence of HOXA2 (Homo sapiens, UniProt O43364 129-215, R185K) (O43364 129-215 R185K): as the sequence (O43364 129-215 R185T) above, with T57K counted along it
Sequence of VAX1 (Homo sapiens, UniProt Q5SQQ9 86-172, K157R) (Q5SQQ9 86-172 K157R): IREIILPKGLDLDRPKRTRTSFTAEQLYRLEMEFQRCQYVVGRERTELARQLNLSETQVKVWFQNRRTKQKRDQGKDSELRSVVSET
Sequence of VAX1 (Homo sapiens, UniProt Q5SQQ9 86-172, T142I) (Q5SQQ9 86-172 T142I): as the sequence (Q5SQQ9 86-172 K157R) above, with T57I, R72K counted along it
Sequence of ALX3 (Homo sapiens, UniProt O95076 139-225) (O95076 139-225): as the sequence (O95076 139-225 N203S) above, with S65N counted along it
Sequence of ALX3 (Homo sapiens, UniProt O95076 139-225, N203Q) (O95076 139-225 N203Q): as the sequence (O95076 139-225 N203S) above, with S65Q counted along it
Sequence of HOXA2 (Homo sapiens, UniProt O43364 129-215) (O43364 129-215): as the sequence (O43364 129-215 R185T) above, with T57R counted along it
Sequence of HOXA4 (Q00056 201-287 W262F): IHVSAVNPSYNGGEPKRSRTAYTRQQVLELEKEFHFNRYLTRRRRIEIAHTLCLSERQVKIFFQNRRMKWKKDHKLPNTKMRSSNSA
Sequence of VAX1 (Homo sapiens, UniProt Q5SQQ9 86-172) (Q5SQQ9 86-172): as the sequence (Q5SQQ9 86-172 K157R) above, with R72K counted along it
Sequence of HOXA7 (Homo sapiens, UniProt P31268 116-202, W177C) (P31268 116-202 W177C): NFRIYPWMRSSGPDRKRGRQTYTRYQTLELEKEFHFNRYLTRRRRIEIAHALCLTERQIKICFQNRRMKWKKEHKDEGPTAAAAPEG
Sequence of HOXA7 (Homo sapiens, UniProt P31268 116-202) (P31268 116-202): as the sequence (P31268 116-202 W177C) above, with C62W counted along it

CCGAGCGG
binding signal [1]: 9.89 upbm affinity estimate (log intensity, higher = more binding, comparable within an allelic series)

AATTAAGC
binding signal [2]: 11.7 upbm affinity estimate (log intensity, higher = more binding, comparable within an allelic series)
binding signal [3]: 11.5 upbm affinity estimate (log intensity, higher = more binding, comparable within an allelic series)
binding signal [4]: 12.5 upbm affinity estimate (log intensity, higher = more binding, comparable within an allelic series)
binding signal [5]: 8.44 upbm affinity estimate (log intensity, higher = more binding, comparable within an allelic series)
binding signal [6]: 10.5 upbm affinity estimate (log intensity, higher = more binding, comparable within an allelic series)
binding signal [7]: 12.4 upbm affinity estimate (log intensity, higher = more binding, comparable within an allelic series)
binding signal [8]: 11 upbm affinity estimate (log intensity, higher = more binding, comparable within an allelic series)
binding signal [9]: 12.3 upbm affinity estimate (log intensity, higher = more binding, comparable within an allelic series)
binding signal [10]: 10.9 upbm affinity estimate (log intensity, higher = more binding, comparable within an allelic series)
binding signal [1]: 11.5 upbm affinity estimate (log intensity, higher = more binding, comparable within an allelic series)
binding signal [11]: 8.49 upbm affinity estimate (log intensity, higher = more binding, comparable within an allelic series)

AATTAGCG
binding signal [12]: 11.9 upbm affinity estimate (log intensity, higher = more binding, comparable within an allelic series)
binding signal [2]: 11.8 upbm affinity estimate (log intensity, higher = more binding, comparable within an allelic series)
binding signal [3]: 11.6 upbm affinity estimate (log intensity, higher = more binding, comparable within an allelic series)
binding signal [4]: 12.6 upbm affinity estimate (log intensity, higher = more binding, comparable within an allelic series)
binding signal [5]: 8.21 upbm affinity estimate (log intensity, higher = more binding, comparable within an allelic series)
binding signal [6]: 10.4 upbm affinity estimate (log intensity, higher = more binding, comparable within an allelic series)
binding signal [7]: 12.4 upbm affinity estimate (log intensity, higher = more binding, comparable within an allelic series)
binding signal [8]: 11 upbm affinity estimate (log intensity, higher = more binding, comparable within an allelic series)
binding signal [13]: 12.6 upbm affinity estimate (log intensity, higher = more binding, comparable within an allelic series)
binding signal [9]: 12.4 upbm affinity estimate (log intensity, higher = more binding, comparable within an allelic series)
binding signal [10]: 11 upbm affinity estimate (log intensity, higher = more binding, comparable within an allelic series)
binding signal [11]: 8.38 upbm affinity estimate (log intensity, higher = more binding, comparable within an allelic series)
binding signal [14]: 12.5 upbm affinity estimate (log intensity, higher = more binding, comparable within an allelic series)

AATTAAGT
binding signal [2]: 11.6 upbm affinity estimate (log intensity, higher = more binding, comparable within an allelic series)
binding signal [4]: 12.1 upbm affinity estimate (log intensity, higher = more binding, comparable within an allelic series)
binding signal [5]: 8.5 upbm affinity estimate (log intensity, higher = more binding, comparable within an allelic series)
binding signal [15]: 12.8 upbm affinity estimate (log intensity, higher = more binding, comparable within an allelic series)
binding signal [6]: 10.5 upbm affinity estimate (log intensity, higher = more binding, comparable within an allelic series)
binding signal [7]: 12.5 upbm affinity estimate (log intensity, higher = more binding, comparable within an allelic series)
binding signal [8]: 10.9 upbm affinity estimate (log intensity, higher = more binding, comparable within an allelic series)
binding signal [10]: 10.8 upbm affinity estimate (log intensity, higher = more binding, comparable within an allelic series)
binding signal [16]: 10.8 upbm affinity estimate (log intensity, higher = more binding, comparable within an allelic series)
binding signal [1]: 11.4 upbm affinity estimate (log intensity, higher = more binding, comparable within an allelic series)
binding signal [11]: 8.69 upbm affinity estimate (log intensity, higher = more binding, comparable within an allelic series)
binding signal [17]: 11.7 upbm affinity estimate (log intensity, higher = more binding, comparable within an allelic series)

GAGCTGGC
binding signal [18]: 8.29 upbm affinity estimate (log intensity, higher = more binding, comparable within an allelic series)
binding signal [19]: 8.35 upbm affinity estimate (log intensity, higher = more binding, comparable within an allelic series)

CCGTAGGC
binding signal [18]: 8.48 upbm affinity estimate (log intensity, higher = more binding, comparable within an allelic series)
binding signal [19]: 8.4 upbm affinity estimate (log intensity, higher = more binding, comparable within an allelic series)

CCAGCGCA
binding signal [13]: 7.28 upbm affinity estimate (log intensity, higher = more binding, comparable within an allelic series)
binding signal [9]: 7.16 upbm affinity estimate (log intensity, higher = more binding, comparable within an allelic series)
binding signal [14]: 7.39 upbm affinity estimate (log intensity, higher = more binding, comparable within an allelic series)

AGAGCGCG
binding signal [2]: 9.35 upbm affinity estimate (log intensity, higher = more binding, comparable within an allelic series)
binding signal [6]: 9.32 upbm affinity estimate (log intensity, higher = more binding, comparable within an allelic series)
binding signal [8]: 9.31 upbm affinity estimate (log intensity, higher = more binding, comparable within an allelic series)
binding signal [10]: 9.39 upbm affinity estimate (log intensity, higher = more binding, comparable within an allelic series)

GCCAGACC
binding signal [2]: 9.2 upbm affinity estimate (log intensity, higher = more binding, comparable within an allelic series)
binding signal [4]: 7.3 upbm affinity estimate (log intensity, higher = more binding, comparable within an allelic series)
binding signal [15]: 10.5 upbm affinity estimate (log intensity, higher = more binding, comparable within an allelic series)
binding signal [6]: 9.2 upbm affinity estimate (log intensity, higher = more binding, comparable within an allelic series)
binding signal [8]: 9.19 upbm affinity estimate (log intensity, higher = more binding, comparable within an allelic series)
binding signal [10]: 9.26 upbm affinity estimate (log intensity, higher = more binding, comparable within an allelic series)
binding signal [16]: 10.4 upbm affinity estimate (log intensity, higher = more binding, comparable within an allelic series)
binding signal [17]: 7.38 upbm affinity estimate (log intensity, higher = more binding, comparable within an allelic series)

CCTAGCTC
binding signal [12]: 8.35 upbm affinity estimate (log intensity, higher = more binding, comparable within an allelic series)
binding signal [18]: 8.59 upbm affinity estimate (log intensity, higher = more binding, comparable within an allelic series)
binding signal [3]: 8.28 upbm affinity estimate (log intensity, higher = more binding, comparable within an allelic series)
binding signal [19]: 8.42 upbm affinity estimate (log intensity, higher = more binding, comparable within an allelic series)
binding signal [1]: 9.87 upbm affinity estimate (log intensity, higher = more binding, comparable within an allelic series)

CGATTATC
binding signal [12]: 10.6 upbm affinity estimate (log intensity, higher = more binding, comparable within an allelic series)
binding signal [3]: 10.6 upbm affinity estimate (log intensity, higher = more binding, comparable within an allelic series)

GCCAGCCC
binding signal [13]: 7.02 upbm affinity estimate (log intensity, higher = more binding, comparable within an allelic series)
binding signal [9]: 7.2 upbm affinity estimate (log intensity, higher = more binding, comparable within an allelic series)
binding signal [14]: 7.16 upbm affinity estimate (log intensity, higher = more binding, comparable within an allelic series)

ACAATTAT
binding signal [20]: 9.99 upbm affinity estimate (log intensity, higher = more binding, comparable within an allelic series)
binding signal [6]: 10.6 upbm affinity estimate (log intensity, higher = more binding, comparable within an allelic series)
binding signal [11]: 8.71 upbm affinity estimate (log intensity, higher = more binding, comparable within an allelic series)

TCCCCCCA
binding signal [4]: 7.32 upbm affinity estimate (log intensity, higher = more binding, comparable within an allelic series)
binding signal [15]: 10.4 upbm affinity estimate (log intensity, higher = more binding, comparable within an allelic series)
binding signal [16]: 10.2 upbm affinity estimate (log intensity, higher = more binding, comparable within an allelic series)
binding signal [1]: 9.56 upbm affinity estimate (log intensity, higher = more binding, comparable within an allelic series)
binding signal [17]: 7.41 upbm affinity estimate (log intensity, higher = more binding, comparable within an allelic series)

ATAATTGC
binding signal [18]: 11.5 upbm affinity estimate (log intensity, higher = more binding, comparable within an allelic series)
binding signal [20]: 9.97 upbm affinity estimate (log intensity, higher = more binding, comparable within an allelic series)
binding signal [4]: 12.4 upbm affinity estimate (log intensity, higher = more binding, comparable within an allelic series)
binding signal [15]: 13.2 upbm affinity estimate (log intensity, higher = more binding, comparable within an allelic series)
binding signal [16]: 10.8 upbm affinity estimate (log intensity, higher = more binding, comparable within an allelic series)
binding signal [19]: 8.84 upbm affinity estimate (log intensity, higher = more binding, comparable within an allelic series)
binding signal [17]: 12.2 upbm affinity estimate (log intensity, higher = more binding, comparable within an allelic series)

GCCCCCCA
binding signal [20]: 8.7 upbm affinity estimate (log intensity, higher = more binding, comparable within an allelic series)
binding signal [1]: 9.58 upbm affinity estimate (log intensity, higher = more binding, comparable within an allelic series)

CCGAGACC
binding signal [5]: 7.75 upbm affinity estimate (log intensity, higher = more binding, comparable within an allelic series)
binding signal [7]: 7.48 upbm affinity estimate (log intensity, higher = more binding, comparable within an allelic series)
binding signal [1]: 9.94 upbm affinity estimate (log intensity, higher = more binding, comparable within an allelic series)
binding signal [11]: 7.73 upbm affinity estimate (log intensity, higher = more binding, comparable within an allelic series)

CCCCCAGC
binding signal [12]: 7.89 upbm affinity estimate (log intensity, higher = more binding, comparable within an allelic series)
binding signal [18]: 8.08 upbm affinity estimate (log intensity, higher = more binding, comparable within an allelic series)
binding signal [3]: 7.96 upbm affinity estimate (log intensity, higher = more binding, comparable within an allelic series)
binding signal [13]: 7.08 upbm affinity estimate (log intensity, higher = more binding, comparable within an allelic series)
binding signal [9]: 7.15 upbm affinity estimate (log intensity, higher = more binding, comparable within an allelic series)
binding signal [19]: 8.17 upbm affinity estimate (log intensity, higher = more binding, comparable within an allelic series)
binding signal [14]: 6.96 upbm affinity estimate (log intensity, higher = more binding, comparable within an allelic series)

CGACGCGA
binding signal [12]: 7.97 upbm affinity estimate (log intensity, higher = more binding, comparable within an allelic series)
binding signal [3]: 8.13 upbm affinity estimate (log intensity, higher = more binding, comparable within an allelic series)

CTGCATTA
binding signal [18]: 9.13 upbm affinity estimate (log intensity, higher = more binding, comparable within an allelic series)
binding signal [4]: 9.52 upbm affinity estimate (log intensity, higher = more binding, comparable within an allelic series)
binding signal [15]: 11.7 upbm affinity estimate (log intensity, higher = more binding, comparable within an allelic series)
binding signal [16]: 10.6 upbm affinity estimate (log intensity, higher = more binding, comparable within an allelic series)
binding signal [19]: 8.56 upbm affinity estimate (log intensity, higher = more binding, comparable within an allelic series)
binding signal [17]: 9.83 upbm affinity estimate (log intensity, higher = more binding, comparable within an allelic series)

GTCCTGCA
binding signal [12]: 8.28 upbm affinity estimate (log intensity, higher = more binding, comparable within an allelic series)
binding signal [3]: 8.13 upbm affinity estimate (log intensity, higher = more binding, comparable within an allelic series)

CGCAATTA
binding signal [18]: 11.2 upbm affinity estimate (log intensity, higher = more binding, comparable within an allelic series)
binding signal [3]: 11.4 upbm affinity estimate (log intensity, higher = more binding, comparable within an allelic series)
binding signal [20]: 9.82 upbm affinity estimate (log intensity, higher = more binding, comparable within an allelic series)
binding signal [4]: 12.4 upbm affinity estimate (log intensity, higher = more binding, comparable within an allelic series)
binding signal [15]: 13.1 upbm affinity estimate (log intensity, higher = more binding, comparable within an allelic series)
binding signal [16]: 10.7 upbm affinity estimate (log intensity, higher = more binding, comparable within an allelic series)
binding signal [19]: 8.67 upbm affinity estimate (log intensity, higher = more binding, comparable within an allelic series)
binding signal [17]: 12.1 upbm affinity estimate (log intensity, higher = more binding, comparable within an allelic series)
